CRFR2-BP ag = agonists of human CRF-binding protein/CRF-R2 receptor complex; HEK293 CRF-R2/CRF-BP, calcium dye fluorescence (FLIPR); percent of saturating CRF peptide response; activation, % at 13.2 µM; 350,000 compounds, 0.46% hits;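 active = activation of at least 50%, plus an integration ratio under a set limit after plate pattern correction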;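 also: plate controls were neutral control wells without compound for no effect and CRF at EC100 for full effect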
Cardiac RTF inh = cardiac RTF calcium desensitization | IANBD-labeled cardiac RTF, Ca2+ fluorescence | inhibition, % at 7.15 µM | 340,000 compounds, 0.12% hits | P19429+P45379;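 active = inhibition above the mean inhibition of all tested compounds plus 3 SD, cut at about 17% in these data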;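 also: assay run at fixed EC70 calcium of 1.6 mM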
CRFBP-R2 block = antagonists of CRF-binding protein/CRF-R2 receptor complex; HEK293 CRF-R2/CRF-BP, CRF-induced calcium fluorescence; inhibition, % at 11.8 µM; 350,000 compounds, 0.59% hits;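 active = inhibition of the ligand-induced calcium signal above about 50% at the single tested concentration, limit read from the data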
cardiac RTF act = increases calcium sensitivity of human cardiac regulated thin filaments | P19429+P45379 | IANBD-labeled TnC RTF fluorescence at EC20 calcium; 0% EC20 calcium, 100% full calcium | activation, % at 7.2 µM | 340,000 compounds, 0.24% hits | AID 493008;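 active = activation above the mean over all tested compounds plus 3 SD, cut at about 30% in these data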;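 also: rise in fluorescence read as greater calcium sensitivity of cardiac thin filaments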
Myeloid diff 2 = promotes myeloid progenitor differentiation | ER-HoxA9 myeloid progenitors, lysozyme-GFP differentiation, flow cytometry | calls only at 10 µM | 360,000 compounds, 1% hits | AID 624256;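 active = normalized GFP-positive differentiation at or above the plate's own cutoff, the solvent-only control mean plus 3 SD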;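 also: cells exposed to compound for four days before flow analysis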
RTF inh confirm = cardiac RTF calcium sensitivity inhibition, confirmation; 360 compounds, 8% hits; reconstituted cardiac thin filaments, calcium sensitivity fluorescence; AID 504635; inhibition, % at 7.15 µM; shares compounds with Cardiac RTF inh; in the data active = inhibition above about 18%
Myeloid diff = compounds promoting myeloid differentiation; ER-HoxA9 myeloid progenitors, GFP/Mac1 double-positive flow; shares compounds with Myeloid diff 2; AID 651706; 2,300 compounds, 2% hits; calls only;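 active = share of green or green-and-red cells above 9 and 9% in run 1 or 4 and 3% in run 2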
GFP autofluor = counter-screen for myeloid differentiation promoters: compound fluorescence | AID 651707 | ER-HoxA9 myeloid progenitors, no estrogen, GFP autofluorescence flow cytometry; vehicle wells 0%, positive control 100% | 2,300 compounds, 7.4% hits | shares compounds with Myeloid diff 2 | fluorescence response, % (test concentration not listed);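 active = over 5% cells positive for green fluorescent reporter, or over 2% positive for both it and APC stain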;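 also: range taken on the double positive population between DMSO and positive control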
* = called active by the depositor; i = inactive; · = no result given; + = active, no number; ! = not confirmed by another sample. Only some compounds are listed: those with a hit (about 2.2% of all), similar ones and a draw of the others.

SMILES	CRFR2-BP ag	Cardiac RTF inh	CRFBP-R2 block	cardiac RTF act	Myeloid diff 2	Myeloid diff	GFP autofluor	others
C[CH2][Hg][S]c1ccccc1C(=O)O	-2	+	-45	i	+	·	·	RTF inh confirm=i
Cc1nc2cc(F)ccc2n1C1CCN(Cc2nnnn2CCc2ccccc2)CC1	-2	18*	45	3	i	·	·	RTF inh confirm=-3
COc1ccc(-n2c(O)c(/C=C/C=Nc3ccccc3)c(=O)[nH]c2=O)cc1	105*	-223	-117	202*	i	i	97*
COc1cc(CNCCc2ccc3c(c2)OCO3)ccc1O	0	-4	3	0	i	·	·
Cc1cccc2c1=NC(=O)/C(=C/c1c(O)[nH]c(=O)[nH]c1=O)C=2	0	4	-7	0	i	·	·
CC1=NNC(=O)C1Br (stereo not drawn)	-1	0	9	-5	i	·	·
COCCCNP1(=O)OCC(C)([N+](=O)[O-])CO1 (stereo not drawn)	0	1	5	1	i	·	·
O=C(CCC(=O)N1C[C@H]2C[C@@H](C1)c1cccc(=O)n1C2)NCc1ccc(F)cc1	0	-7	2	-2	i	·	·
Cc1nn(Cc2ccccc2)c(C)c1C(=O)OCC(=O)Nc1cc(S(C)(=O)=O)ccc1Cl	0	0	-5	1	i	·	·
Cc1cc(C)cc(N2C(=O)NC(=O)/C(=C\c3cccn3-c3ccccc3)C2=O)c1	10	6	-99	-2	i	·	·
O=c1[nH]c(=O)n(CCc2ccccc2)c(O)c1C=NCCN1CCNCC1	1	-1	6	7	i	·	·
COc1ccc(-n2c(O)c(/C(C)=N/Nc3ccccc3)c(=O)[nH]c2=O)cc1	-1	-4	7	12	i	·	·
CCOC(=O)c1c(NC(=O)c2c(N)n(CCCOC)c3nc4ccccc4nc23)sc2c1CCCC2	1	-3	-37	4	i	i	2
CCCNS(=O)(=O)c1ccc(OCC(=O)N2CCN(Cc3ccc4c(c3)OCO4)CC2)cc1	-1	18*	-19	3	i	·	·	RTF inh confirm=-3
Cc1cc(C)cc(N2C(=O)NC(=O)/C(=C\c3cccn3-c3ccc(Cl)cc3)C2=O)c1	12	-7	14	-5	i	i	0
Cc1ccc(N/N=C/c2c(O)n(-c3ccccc3)c(=O)[nH]c2=O)cc1	-3	-1	2	2	i	·	·
COc1cc(O)cc2c1cc([N+](=O)[O-])c1c(C(=O)O)cc3c(c12)OCO3	6	-4	-5	10	i	·	·
CCOC(=O)C1CCCN(c2ccc([N+](=O)[O-])c3nonc23)C1 (stereo not drawn)	208*	-481	-141	393*	+	i	58*
CCC(CC)NCc1c[nH]c2ccccc12	1	-29	-6	3	+	i	0
COc1ccc(OC(=O)N(C)C[C@H]2OCc3cnnn3CCCC(=O)N([C@@H](C)CO)C[C@H]2C)cc1	-1	·	-1	·	i	·	·
Cn1ccnc1P(=S)(c1nccn1C)c1nccn1C	-3	-5	12	-1	+	i	0
CCCCCCCCC(=O)NCc1ccc(O)c(OC)c1	-1	19*	8	3	i	·	·	RTF inh confirm=-3
C=CCn1c(O)c(/C=C/C=Nc2ccccc2)c(=O)[nH]c1=O	31	-4	-37	2	i	·	·
O=C(/C=C/c1ccccc1)c1c(O)n(CCc2ccccc2)c(=O)[nH]c1=O	-1	-2	-3	4	+	i	0
O=c1[nH]c(=O)n(C2CCCCC2)c(O)c1/C=C/C=Nc1ccccc1	112*	-83	-130	55*	+	i	7.5*
SMILES	CRFR2-BP ag	Cardiac RTF inh	CRFBP-R2 block	cardiac RTF act	Myeloid diff 2	Myeloid diff	GFP autofluor	others
C[C@]12CCC3C(C(=O)C[C@H]4C[C@@H](O)CC[C@]34C)C1CCC2=O (stereo partly drawn)	-1	-7	-1	-6	i	·	·
CCOC(=O)c1ccc(N2C(=O)CC(N3CC=C(c4ccc(F)cc4)CC3)C2=O)cc1 (stereo not drawn)	4	-1	-10	4	i	·	·
COc1ccc(OC(=O)N(C)C[C@@H]2OCc3cnnn3CCCC(=O)N([C@@H](C)CO)C[C@@H]2C)cc1	-1	·	5	·	i	i	0
Cc1ccc(-n2c(O)c(/C=C/C=Nc3ccccc3)c(=O)[nH]c2=O)cc1	53*	-39	-59	39*	i	i	5
CC[C@H](C)/C=C(C)/C=C/C1=CC2=C(Cl)C(=O)[C@](C)(OC(C)=O)C(=O)C2=CO1	5	39*	0	-35	i	·	·	RTF inh confirm=21*
O=C(Cc1cc(=O)oc2cc(O)ccc12)NN=Cc1ccc(N(CCCl)CCCl)cc1	-1	2	6	0	i	i	0
Fc1cccc(-c2ccc3c(c2)CNCc2cnnn2-3)c1	·	·	·	·	i	·	·
NCCc1cc(O)c(O)cc1O	1	26*!	48	-9	i	·	·	RTF inh confirm=3
O=c1[nH]c(=S)[nH]c(O)c1/C=C1/C=c2ccccc2=N1	4	-3	-34	-4	+	i	16*
O=C(CCC(=O)N1CC2C[C@@H](C1)Cn1c2cccc1=O)NCCc1ccccc1F	0	-4	1	2	i	i	0
O=C(NN=Cc1ccc(N(CCCl)CCCl)cc1)c1cc(=O)[nH]c(=O)[nH]1	-1	-6	13	4	i	·	·
O=C(O)C1CC2(Cl)C(Cl)=C(Cl)C1(Cl)C2(Cl)Cl (stereo not drawn)	-4	3	27	0	i	·	·
Cc1ccccc1-c1ccc2n1Cc1cnnn1-c1ccccc1-2	-1	-2	13	-3	i	·	·
CC(C)COC(=O)c1ccccc1C(=O)OCC(C)C	-2	-4	2	14	i	·	·
COc1ccc(CN2CCN(C(=O)Cc3ccccc3)CC2)c(OC)c1	2	-24	-8	4	i	·	·
C[C@@H]1COc2cccc(N3CCN(C)CC3)c2S(=O)(=O)N1	·	·	·	·	i	·	·
NC(=O)c1ccc(OCCC(O)N2CC=C(c3ccc(F)cc3)CC2)cc1 (stereo not drawn)	-1	95*	5	-2	i	·	·	RTF inh confirm=-4
CC(=O)c1ccc(OC(NC(=O)c2ccco2)C(Cl)(Cl)Cl)cc1 (stereo not drawn)	-3	-5	5	7	+	i	0
COc1ccc(CN2CCN(Cc3ccccc3)CC2)c(OC)c1	3	-2	-17	0	i	i	0

Source: PubChem BioAssay
